# This is a sample that favours compounds with a hit; in the whole collection about 2.8% have one here.
# POLK inh: qHTS for Inhibitors of Polymerase Kappa; Potency, µM (titrated, usually from 107 µM), without a hit: top-dose activity, negative = inhibition, usual class: inhibitors; DNA polymerase kappa (Homo sapiens), Q9UBT6; 400,000 tested, 0.53% active; purified Pol kappa, fluorescent DNA synthesis assay, 10 min; also: potency is read from the fitted curve at half-maximal effect; % is scaled to controls: 0 for no effect and ±100 for the full control effect
#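 Inhibition of 10 nM Pol kappa is measured by a fluorescent read-out at 0 and 10 min following addition of 50 nM substrate (final), with a 15-min room-temperature compound preincubation.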
# Pol iota inh: qHTS for Inhibitors of Polymerase Iota | Pol iota fluorescent replication assay, 10 min | Potency, µM (doses to about 115 µM), for the others: at the top dose activity, negative = inhibition, hits mostly inhibitors | 390,000 tested, 1% active | AID 588590, 2011; also: potency is read from the fitted curve at half-maximal effect
#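 Pol iota at 10 nM preincubated 15 min with compounds at room temperature; reaction started with fluorescent substrate, 50 nM final. Fluorescence read kinetically at 0 and 10 min; buffer-only wells as negative control.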
# Pol beta inh: qHTS Assay for Inhibitors of DNA Polymerase Beta. Pol beta primer extension/strand displacement, fluorescence kinetic. 340,000 tested, 1.3% active. Potency, µM (titrated, usually from 114 µM), inactives show at the highest dose activity change, negative = inhibition, actives largely listed as inhibitors. AID 485314, 2010. P06746; also: potency is read from the fitted curve at half-maximal effect; % is scaled to controls: 0 for no effect and ±100 for the full control effect
#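 10 nM enzyme + cpd, 15 min RT; start with substrate 50 nM final; read 0 min and after 10 min RT. Corrected, normalized data; 4-parameter Hill curve fit.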
# WRN inhibitor: qHTS for Inhibitors of WRN Helicase | Bifunctional 3'-5' exonuclease/ATP-dependent helicase WRN (Homo sapiens), Q14191 | WRN helicase unwinding, fluorescent forked duplex, kinetic | Potency, µM (top dose mostly 114 µM), inactives show top-dose activity change, negative = inhibition, most hits filed as inhibitors | 360,000 tested, 0.46% active; also: potency is read from the fitted curve at half-maximal effect; % is scaled to controls: 0 for no effect and ±100 for the full control effect; nearly all actives have a fitted effect of over 55% in size
#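 Primary qHTS, 1536-well format. 20 nM WRN + compound, 15 min RT; start with 100 nM forked fluorophore/quencher duplex, 2 mM ATP (final); kinetic read ex 525/em 598 nm.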
# Pol eta inh: qHTS for Inhibitors of Polymerase Eta. 390,000 tested, 1.2% active. DNA polymerase eta (Homo sapiens), Q9Y253. recombinant Pol eta, fluorescent DNA replication assay. Potency, µM (highest dose often 114 µM), for the others: top-dose activity change, negative = inhibition, actives largely listed as inhibitors; also: potency is read from the fitted curve at half-maximal effect; % is scaled to controls: 0 for no effect and ±100 for the full control effect
#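 Fluorescent replication assay: 50 nM final substrate added after a 15 min room-temperature compound preincubation with 10 nM enzyme. Signal taken at 0 min and again at 10 min.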
# PI5P4Ka inh: qHTS for Inhibitors of phosphatidylinositol 5-phosphate 4-kinase (PI5P4K); 330,000 tested, 1.2% active; max response, %; PI5P4Kalpha enzyme, ADP-Glo luminescence, 60 min; active compounds read low; active = max response of -50% or lower; inconclusive = between -30% and -50%; inactive = -30% or higher; also: value at the top dose of about 77 µM; % is scaled to controls: 0 for no effect and ±100 for the full control effect
# Target sequence (P48426 whole entry, looked up): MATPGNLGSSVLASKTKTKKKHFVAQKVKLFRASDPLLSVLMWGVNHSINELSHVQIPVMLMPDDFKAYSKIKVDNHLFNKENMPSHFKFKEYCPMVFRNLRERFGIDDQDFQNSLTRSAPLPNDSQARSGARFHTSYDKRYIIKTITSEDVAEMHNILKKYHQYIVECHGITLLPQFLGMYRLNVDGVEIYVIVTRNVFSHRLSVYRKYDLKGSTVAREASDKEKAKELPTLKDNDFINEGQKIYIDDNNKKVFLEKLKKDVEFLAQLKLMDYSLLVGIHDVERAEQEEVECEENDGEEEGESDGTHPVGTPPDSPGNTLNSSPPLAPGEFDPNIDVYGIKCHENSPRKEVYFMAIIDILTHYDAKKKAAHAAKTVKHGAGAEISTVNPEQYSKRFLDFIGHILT
#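 qHTS, 1536-well: enzyme/substrate mix, compound by pin tool, 5 microM ATP final; RT 60 min; ADP-Glo reagents 1 (45 min) then 2 (30 min); luminescence.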
# * hit, by the source's call; ? = inconclusive; . = no result shown; ! = repeats disagree; [ ] = another dose, or the depositor's remark. Unless noted, calls follow the shape of the dose curve; as a rule, active = well fitted curve in the direction sought with a large enough effect; inconclusive = small, poorly fitted or top-dose-only effect, or another doubt; inactive = no such curve, though single readings can be large; an effect the other way counts as inactive or inconclusive.
SMILES,POLK inh,Pol iota inh,Pol beta inh,WRN inhibitor,Pol eta inh,PI5P4Ka inh
O=C(O)c1ccc(/C=N/NC(=O)c2cc3c(ccc4ccccc43)o2)cc1,-34%,?,40µM*,3%,?,-19
O=C(N/N=C/c1cccs1)c1cc(-c2ccc(Cl)s2)[nH]n1,-26%,?,45µM*,-5%[11.6 µM],?,-3
Cc1ccc(C(=O)Nc2ccc(S(=O)(=O)Nc3onc(C)c3C)cc2)cc1,-17%,4%,5%,.,.,.
O=C(Nc1ccc2nn(-c3ccccc3)nc2c1)c1ccc2c(c1)OCO2,-31%,-9%,40µM*,-25%,?,0
COc1cccc(NC(=O)c2cc(-c3ccc(C)o3)nc3ccccc23)c1,?,?,?,-28%,79µM*,?
CCOc1cc(CNc2ccc(O)cc2)ccc1OCc1ccc(Cl)cc1Cl,-13%,8.9µM*,?,?,18µM*,-7
Cc1ccc(/C=N/Nc2nncn2N)cc1,-2%,0.89µM*,9%,0%[11.6 µM],-6%,0
CCOC(=O)C(Cc1ccc(O)cc1)NC(=O)c1cc2c(cn1)[nH]c1ccccc12 (stereo unspecified),.,.,.,-1%,.,-3
O=C(NNC(=O)c1cc2cc3ccccc3nc2s1)c1cccc(C(F)(F)F)c1,?,?,22µM*,-35%,?,-25
O=C(Nc1ccsc1C(=O)O)c1cccc(Oc2ccccc2)c1,-4%,121%,12%,-9%,-5%,?
CC(C)(C)C1CCc2c(C(=O)NNC(=O)/C=C/C(=O)O)csc2C1 (stereo unspecified),-5%,-3%,8%,-8%,-21%,-69*
C=CCN1C(=O)/C(=C2/Sc3ccccc3N2CC)SC1=S,-6%,16%,?,12%,-4%,3
Cc1cc(N2CCCCC2)nc2ccc(NC(=O)/C=C/c3ccc(OCCC(C)C)cc3)cc12,-11%,19%,11%,.,-18%,.
Cc1ccc(-c2cc(C(=O)Oc3ccccc3)c3cccc(C)c3n2)cc1,-30%,?,?,.,50µM*,.
CC1CCN(C2=C(NS(=O)(=O)c3ccccc3)C(=O)c3ccccc3C2=O)CC1,-19%,?,?,-12%,-15%,9
Cc1cc(Nc2nn(C)c(N)c2C#N)ccc1F,-8%,6%,2%,-12%,-3%,-66*
COCCNc1ncnc2c1cnn2-c1cc(Cl)ccc1C,-1%[60.1 µM],12%,-21%,.,-10%,.
CC(C)Cn1c(=O)c2ccccc2n2c(CCC(=O)NC(C)c3ccccc3)nnc12 (stereo unspecified),-18%,-3%,6%,.,2%,.
Cc1ccc(NC(=O)C2=C(c3ccccc3)S(=O)(=O)CCS2(=O)=O)cc1,-8%,?,6%,22µM*,-7%,-14
Cc1ccc(NS(=O)(=O)c2cc([N+](=O)[O-])ccc2NNC(=S)Nc2cccc(Cl)c2)c(C)c1,-31%,-8%,?,?,40µM*,-67*
O=C1NC(=S)S/C1=C\c1coc2ccccc2c1=O,-3%,?,17%,-22%,-19%,-73*
Cc1ccc(-n2c(-c3ccc(Br)cc3)c[n+]3c2CCc2ccc4cccnc4c2-3)cc1,-1%,-3%[58.9 µM],50µM*,3%,-9%,.
Cc1ccc(C(=O)OCc2nc3ccsc3c(=O)[nH]2)o1,-14%,?,.,-27%,20%,1
COc1cc(C(=O)OCC(=O)N2CCCC2=O)cc(OC)c1C,?,?,.,-19%,32µM*,-16
CCCC(=O)N1CCC1(C)C(=O)Nc1cccc(OC(C)C)c1 (stereo unspecified),.,.,.,7%,.,1
SMILES,POLK inh,Pol iota inh,Pol beta inh,WRN inhibitor,Pol eta inh,PI5P4Ka inh
CCC(=O)N1c2ccccc2CC1C(=O)NCCN1CCN(c2cccc(C)c2C)CC1 (stereo unspecified),-13%[60.1 µM],-10%,13%,.,-2%,.
COc1ccc(-c2nc3n(n2)C(=O)CC(c2ccco2)S3)cc1 (stereo unspecified),?,?,22µM*,-24%,?,.
O=C(Nc1ccccn1)c1ccc(Cl)c(S(=O)(=O)N2CCc3ccccc32)c1,4%,?,.,0%,-22%,5
O=C(OCC1OC(OC(=O)c2cc(O)c(O)c(OC(=O)c3cc(O)c(O)c(O)c3)c2)[C@@H](OC(=O)c2cc(O)c(O)c(OC(=O)c3cc(O)c(O)c(O)c3)c2)C(OC(=O)c2cc(O)c(O)c(OC(=O)c3cc(O)c(O)c(O)c3)c2)C1OC(=O)c1cc(O)c(O)c(OC(=O)c2cc(O)c(O)c(O)c2)c1)c1cc(O)c(O)c(OC(=O)c2cc(O)c(O)c(O)c2)c1 (stereo partly specified),0.006µM*,.,.,.,.,.
O=C(Nc1ccc(NC(=O)c2ccc(Cl)cc2Cl)cc1)c1ccc2c(c1)OCO2,1%,37%,60%,19%,-7%,-2
COc1ccccc1-c1cc(-n2ccnc2)ncn1,2%[60.1 µM],.,.,.,.,.
Cc1nc(N=Nc2cc(S(=O)(=O)O)c3cc([N+](=O)[O-])cc(S(=O)(=O)O)c3c2)c(COP(=O)(O)O)c(C=O)c1O,9.5µM*,5µM*,2.8µM*,.,0.63µM*,.
C=CCN(C(C(=O)OC)C(C)C)S(=O)(=O)CCl (stereo unspecified),-3%,29%,.,.,.,.
Nc1nonc1-c1nc2ccccc2n1CC(=O)N/N=C/c1ccc(-c2ccccc2C(=O)O)o1,?,?,16µM*,-27%[57.1 µM],32µM*,-19
CCOc1ccccc1-c1nc(-c2ccc(NC(=O)Cc3ccc(OC)cc3)cc2)no1,-21%,?,32µM*,-28%[57.1 µM],?,5
CN(Cc1ccccc1)c1ccc(/C=C/c2sc3ccccc3[n+]2C)cc1,0%,-6%,.,.,.,.
CCN1CCN(Cc2ccc(NC(=O)c3cc(NC(=O)c4cncc(-c5cccs5)c4)cc(OC)c3)cc2C(F)(F)F)CC1,-2%,?,27%,8%,-6%,-67*!
Cc1ccccc1OCC(=O)Nc1ccccc1C(=O)OCc1cc(=O)n2nc(C3CC3)sc2n1,2%[60.1 µM],-9%,3%,.,-18%,.
NC(=O)c1ccc(NC(=O)CCN2C(=O)c3ccccc3C2=O)cc1,-14%,113%,-3%,3%,-1%,0
Cc1cccc(N=C2NC(=O)S/C2=C\c2ccco2)c1,79µM*,35µM*,?,-27%,?,?
O=c1cc(CSc2nnc(NC3CCCCC3)s2)nc2sccn12,-15%,13%,22%,4%,10%,4
CCOC(=O)C1CCCN(C(=O)c2ccc(CS(=O)(=O)c3ccc(C)cc3)o2)C1 (stereo unspecified),-41%,32µM*,?,-25%,18µM*,?
COc1ccc(CCNC(=O)CN(C)S(=O)(=O)c2cccs2)cc1,-15%,8%,.,-3%,-2%,1
Cc1nc([N+](=O)[O-])cn1CC(O)c1ccc2c(c1)OCCO2 (stereo unspecified),-2%,?,.,.,.,.
CC1CCN(c2ccc(C(=O)O)cc2N)CC1,-17%,?,?,-13%[57.1 µM],18µM*,?
Cc1ccc(/C=C/C(=O)O)cc1S(=O)(=O)N1CCc2ccccc2C1,-4%,106%,6%,3%[57.1 µM],-7%,?
CC(=O)c1ccc(OC2(C)CCN(Cc3ccc4ccccc4c3)C2)cc1 (stereo unspecified),.,.,.,3%,.,-2

# Source: PubChem BioAssay
